Bioassay records from PubChem.
CHT allo act = CHT positive allosteric modulators, primary screen, cell-based, membrane potential dye, choline EC20 | 310,000 compounds, 0.49% hits | B-score at 10 µM | CHT-expressing cells; stronger effect = higher value; LV-AA mutant CHT in HEK293 cells | High affinity choline transporter 1 (Homo sapiens), Q9GZV3 | AID 488977, 2010;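 active = initial fluorescence not abnormally high and integrated response B-score, plate-corrected, over 3 SD above library mean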
TMEM16A inh = TMEM16A chloride channel inhibitors, primary screen, cell-based, HTS; normalized B-score (activity score, 25-100; higher = stronger inhibition) at 10 µM; AID 588511, 2011; 310,000 compounds, 1.2% hits; Anoctamin-1 (Mus musculus), Q8BHY3; HEK293 TMEM16A/YFP iodide influx fluorescence, ionomycin;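 active = ratio plate-corrected score three or more library SD toward inhibition, starting fluorescence score within five deviations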;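 note: score derived from kinetic fluorescence span divided by baseline fluorescence per well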
TMEM16A act = TMEM16A chloride channel activators or potentiators, primary screen, cell-based, HTS | Anoctamin-1 (Mus musculus), Q8BHY3 | HEK293 TMEM16A/YFP-H148Q/I152L, iodide quench fluorescence; stronger effect = lower value | B-score at 10 µM | 340,000 compounds, 0.3% hits;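 active = fluorescence-ratio B-score plate-corrected deviation score at least 3 library SD below zero, with starting fluorescence score within 5 deviations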;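 note: channel opened by trigger with iodide after compound preincubation; score built on the fluorescence ratio of max minus min over baseline; more negative score means more quench and so TMEM16A activation or potentiation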
IDE cell inh = human IDE inhibitors in live cells, primary screen, fluorescence polarization, HEK cells, FAbetaB substrate | Insulin-degrading enzyme (Homo sapiens), P14735 | FAbetaB cleavage | inhibition, % at 5.59 µM | 320,000 compounds, 0.41% hits | AID 434962, 2010;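 active = percent inhibition above the average of all tested compounds plus 3 SD, set per screening campaign, cut at about 16% in these data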;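 note: IDE supplied by intact live HEK cells; FP after avidin binding of uncleaved biotin substrate so inhibition keeps polarization high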
Target sequence (P14735 whole entry, looked up): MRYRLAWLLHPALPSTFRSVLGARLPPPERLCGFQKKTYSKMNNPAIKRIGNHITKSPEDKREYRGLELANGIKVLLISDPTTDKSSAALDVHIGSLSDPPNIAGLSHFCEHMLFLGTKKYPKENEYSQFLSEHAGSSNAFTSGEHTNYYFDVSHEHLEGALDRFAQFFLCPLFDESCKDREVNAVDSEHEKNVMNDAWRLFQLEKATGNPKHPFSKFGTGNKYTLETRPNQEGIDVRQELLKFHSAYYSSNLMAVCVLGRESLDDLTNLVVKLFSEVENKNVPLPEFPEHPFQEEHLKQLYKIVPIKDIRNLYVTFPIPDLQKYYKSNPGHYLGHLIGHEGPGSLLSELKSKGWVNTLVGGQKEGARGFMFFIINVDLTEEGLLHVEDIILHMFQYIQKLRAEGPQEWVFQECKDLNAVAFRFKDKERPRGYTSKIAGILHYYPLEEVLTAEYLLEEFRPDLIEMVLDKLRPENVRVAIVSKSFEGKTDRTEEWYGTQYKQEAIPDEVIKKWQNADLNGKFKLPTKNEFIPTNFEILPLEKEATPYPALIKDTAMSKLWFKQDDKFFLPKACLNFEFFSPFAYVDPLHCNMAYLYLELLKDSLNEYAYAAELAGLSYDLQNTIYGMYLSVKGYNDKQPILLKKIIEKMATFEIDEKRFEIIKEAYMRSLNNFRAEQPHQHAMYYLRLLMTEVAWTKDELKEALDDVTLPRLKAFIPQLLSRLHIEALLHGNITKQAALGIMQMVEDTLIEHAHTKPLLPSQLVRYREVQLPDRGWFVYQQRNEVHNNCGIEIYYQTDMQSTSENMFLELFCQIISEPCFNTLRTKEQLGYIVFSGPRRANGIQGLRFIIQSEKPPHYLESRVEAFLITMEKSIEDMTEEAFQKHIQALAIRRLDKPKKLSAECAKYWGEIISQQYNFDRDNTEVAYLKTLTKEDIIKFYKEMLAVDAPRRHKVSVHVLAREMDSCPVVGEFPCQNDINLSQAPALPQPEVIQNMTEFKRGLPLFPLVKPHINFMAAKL
IDE cell activ = human IDE activators in live cells, primary screen, fluorescence polarization, HEK cells, FAbeta-B substrate. FAbeta-B cleavage; 0% vehicle, 100% cell-free pure enzyme wells. 340,000 compounds, 0.073% hits. Insulin-degrading enzyme (Homo sapiens), P14735. activation, % at 5.96 µM;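 active = activation above the mean of all tested compounds plus 3 SD, set per screening campaign, cut at about 17% in these data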
CHT block = inhibitors of human choline transporter CHT; AID 488975, 2010; 310,000 compounds, 0.86% hits; High affinity choline transporter 1 (Homo sapiens), Q9GZV3; CHT-expressing cells, membrane potential dye, choline response; stronger effect = lower value; B-score at 10 µM;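 active = B-score over 3 SD under the library average, and starting fluorescence ratio not unusually high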;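 note: choline stimulus applied at its EC90 after an EC20 pre-addition; B-score computed on integrated fluorescence ratio after choline addition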
Numbers stand for hits. A selection: hits, their analogues and other compounds. The true share with any hit is near 2.7%.

`CSc1ccc(COC(=O)c2cc([N+](=O)[O-])ccc2N2CCOCC2)cc1` gave CHT allo act 6.35, TMEM16A inh inactive, TMEM16A act inactive, IDE cell inh inactive, IDE cell activ inactive and CHT block inactive.
Cc1ccnc(NS(=O)(=O)c2ccc(NS(=O)(=O)c3cc(Cl)ccc3Cl)cc2)n1 was read as CHT allo act inactive, TMEM16A inh inactive, TMEM16A act -29, IDE cell inh inactive, IDE cell activ inactive and CHT block inactive.
For COc1ccc(Cn2c(SCc3ccccc3C)nc3cc(OC)c(OC)cc3c2=N)cc1 the results were CHT allo act inactive, TMEM16A inh inactive, TMEM16A act inactive, IDE cell inh inactive, IDE cell activ 22.1 and CHT block inactive.
COc1ccc(OC)c(-c2c3cc(O)c(=O)cc-3oc3cc(O)c(O)cc23)c1 was read as CHT allo act inactive, TMEM16A inh inactive, TMEM16A act inactive, IDE cell inh 38.5, IDE cell activ inactive and CHT block inactive.
For COc1ccc(Br)c(C(=O)OCC(=O)N2CCC(Cc3ccccc3)CC2)c1 the results were TMEM16A act inactive and IDE cell activ inactive.
CN(CC(=O)Nc1ccccc1C(F)(F)F)C(=O)C1CC1 was read as TMEM16A act inactive, IDE cell inh inactive and IDE cell activ inactive.
Screening NCCCC[C@H]1CN=C(N)N1CC1CCCCC1 returned CHT allo act inactive, TMEM16A inh inactive, TMEM16A act inactive, IDE cell inh inactive, IDE cell activ inactive and CHT block inactive.
For N#CC(C#N)=C1C=CC=CN1/C(=C\c1ccccc1Cl)C(=O)c1ccccc1 the results were CHT allo act inactive, TMEM16A inh inactive, TMEM16A act -8.4, IDE cell inh inactive, IDE cell activ inactive and CHT block inactive.
For Oc1ccc(CCNc2ncnc3ccc(Cl)cc23)cc1 the results were CHT allo act inactive, TMEM16A inh 100, TMEM16A act inactive, IDE cell inh inactive, IDE cell activ inactive and CHT block inactive.
CN1C[C@@H]2[C@@H]3C(=O)N(Cc4ccccc4)C(=O)[C@@H]3[C@](C)(C1=O)N2C(=O)c1ccc(Br)cc1 was read as TMEM16A act inactive and IDE cell activ inactive.
For COc1cc(/C=C(\C#N)c2nc3ccc(C)cc3[nH]2)c([N+](=O)[O-])cc1OC the results were CHT allo act inactive, TMEM16A inh inactive, TMEM16A act inactive, IDE cell inh inactive, IDE cell activ inactive and CHT block inactive.
Screening Cc1cc(CSC(=N)N)c(CSC(=N)N)cc1C returned CHT allo act 12, TMEM16A inh inactive, TMEM16A act inactive, IDE cell inh inactive, IDE cell activ inactive and CHT block inactive.
For Cc1c(C(=O)Oc2cccc3ccccc23)cnn1-c1ccccc1 the results were CHT allo act inactive, TMEM16A inh 100, TMEM16A act inactive, IDE cell inh inactive, IDE cell activ inactive and CHT block inactive.
CCn1c(NC(C)=O)c(-c2ccccc2Cl)c(=O)c2ccccc21 was read as CHT allo act inactive, TMEM16A inh inactive, TMEM16A act inactive, IDE cell inh inactive, IDE cell activ inactive and CHT block inactive.
Screening COc1ccc(NC(=O)c2cc(-c3cccnc3)nc3ccc(C)cc23)cc1OC returned TMEM16A act inactive and IDE cell activ inactive.
For CC(CC(=O)O)CC(=O)Nc1cc([N+](=O)[O-])ccc1O (configuration not stated) the results were CHT allo act inactive, TMEM16A inh inactive, TMEM16A act inactive, IDE cell inh inactive, IDE cell activ inactive and CHT block inactive.
